Bioassay records from PubChem BioAssay.
Rows were chosen to be rich in hits. Some 10% of all compounds tested hit in one or more screens of this group.
ELG1 repair inh – qHTS screen for small molecules that inhibit ELG1-dependent DNA repair in human embryonic kidney (HEK293T) cells expressing luciferase-tagged ELG1; HEK293T ELG1-luciferase reporter, luminescence, 16 h; DNA damage induced by 5-fluorouridine; Potency, µM (series often up to 46.1 µM), for the others: top-dose activity change, negative = inhibition, hits mostly inhibitors; 2.3% of 330,000 active; note: % is set by controls: 0 for no effect and ±100 for the full control effect; nearly all actives have a fitted effect of over 55% in size
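5-Fluorouridine DNA damage + compound/DMSO, 2,000 cells/well, 16 h, 37 °C/5% CO2. ONE-Glo, 30 min RT, luminescence. Readout = decrease in reporter signal.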
SW480 rereplic – A quantitative high throughput screen for small molecules that induce DNA re-replication in SW480 colon adenocarcinoma cells. SW480 DNA re-replication, Hoechst DNA content imaging, 48 h. Potency, µM (top dose mostly 46.1 µM), inactives show at the highest dose re-replication activation, hits mostly activators. 1.8% of 340,000 active. AID 624297, 2012; note: % of control where 0% means no effect; nearly all actives have a fitted effect of over 55% in size
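Treated cells incubate 48 hr (37 C, 5% CO2), are stained 40 min with Hoechst, and nuclear fluorescence is enumerated; a rise in nuclei with high DNA signal marks re-replication.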
RORg inh – qHTS for inhibitors of ROR gamma transcriptional activity. Nuclear receptor ROR-gamma (Mus musculus), P51450. Drosophila S2 Gal4-RORgamma UAS-luciferase reporter, 20 h. Potency, µM (highest dose often 53.6 µM), inactives show at the top dose activity change, negative = inhibition, usual class: inhibitors. 5.4% of 310,000 active; note: % is set by controls: 0 for no effect and ±100 for the full control effect; nearly all actives have a fitted effect of over 60% in size
Target sequence (P51450 whole entry, looked up, the tested form may be a part): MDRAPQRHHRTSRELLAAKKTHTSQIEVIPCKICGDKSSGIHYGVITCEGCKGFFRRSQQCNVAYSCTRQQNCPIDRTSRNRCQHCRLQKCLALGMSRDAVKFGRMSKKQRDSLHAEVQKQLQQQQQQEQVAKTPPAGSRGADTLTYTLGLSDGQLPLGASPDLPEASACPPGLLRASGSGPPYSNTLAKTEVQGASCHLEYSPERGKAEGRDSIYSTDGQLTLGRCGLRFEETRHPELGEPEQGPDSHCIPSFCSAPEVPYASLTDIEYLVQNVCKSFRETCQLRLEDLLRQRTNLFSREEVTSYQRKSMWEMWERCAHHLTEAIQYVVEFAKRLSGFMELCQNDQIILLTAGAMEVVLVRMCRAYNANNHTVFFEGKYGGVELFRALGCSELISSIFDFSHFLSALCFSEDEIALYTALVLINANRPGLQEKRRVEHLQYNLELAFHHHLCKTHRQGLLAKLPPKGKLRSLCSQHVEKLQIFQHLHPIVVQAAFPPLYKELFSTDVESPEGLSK
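Drosophila Schneider cells stably carrying a metallothionein-driven Gal4 DBD–ROR gamma fusion and a UAS-Photinus luciferase reporter were exposed to compound for 1 hr, then induced with copper sulfate (700 uM final) for 20 hr at ambient temperature before luminescence reading.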
MCF10A rerep – A quantitative high throughput screen for small molecules that induce DNA re-replication in MCF 10a normal breast cells; Potency, µM (titrated, usually from 46.1 µM), without a hit: at the highest dose activity, positive = re-replication, usual class: activators; MCF 10A DNA re-replication, Hoechst nuclear intensity, 48 h; 2.9% of 350,000 active; note: % of control where 0% means no effect; nearly all actives have a fitted effect of over 50% in size
Gal4-VP16 FLuc – VP16 counterscreen qHTS for inhibitors of ROR gamma transcriptional activity. Drosophila S2 Gal4-VP16 UAS-luciferase, luminescence, 20 h. Potency, µM (series often up to 53.6 µM), for inactives: top-dose activity, negative = inhibition, most hits filed as inhibitors. 3.5% of 310,000 active. AID 2546, 2010;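 note: Gal4-VP16 expression switched on by copper sulfate through the metallothionein promoter; % is set by controls: 0 for no effect and ±100 for the full control effect; nearly all actives have a fitted effect of over 50% in size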
The depositor's hits bear a star; ? = inconclusive; . = no result shown; [ ] = remark or other dose. Calls come from the whole dose curve; as a rule, active = well fitted curve in the direction sought with a large enough effect; inconclusive = small, poorly fitted or top-dose-only effect, or another doubt; inactive = no such curve, though single readings can be large; an effect the other way counts as inactive or inconclusive. Potency is the fitted concentration of half-maximal effect.

SMILES	ELG1 repair inh	SW480 rereplic	RORg inh	MCF10A rerep	Gal4-VP16 FLuc
Cc1ccc(Nc2nc(NCCO)nc3c2cnn3C)cc1Cl	?	?	?	30%	-30%
Cc1cc(C)[n+](-c2ccc(Oc3ccccc3)c(S(=O)(=O)[O-])c2)[nH]1	2%	-6%[9.22 µM]	2%	3%	-2%
COc1ccc(CN2CCN(C(c3ccc(F)cc3)c3ccc(F)cc3)CC2)c(OC)c1OC	.	17%	8%[10 µM]	21µM*	-13%
COc1ccccc1C(=O)OCc1c(-c2ccccc2)ncc2ccccc12	16µM*	?	.	?	.
CC(=O)Nc1ccc(C(=O)COC(=O)c2cccs2)c(F)c1	?	-10%	.	7%	.
Cc1nc2cc(NC(=O)c3ccco3)ccc2n1C	?	-11%	16µM*	6%	?
COc1ccc(N2CC(C(=O)N3CCCC(C)C3)CC2=O)cc1 (stereo unspecified)	-7%	18µM*	.	3%	.
CCC(C)NC(=O)CSc1nnc(-c2cc(-c3ccc(C)cc3)nc3ccccc23)n1N (stereo unspecified)	?	1%	40%	18%	11%
O=C1C=C(c2ccccc2)C(=O)N1Nc1ccccc1	?	?	4.5µM*	?	5µM*
O=C(NCc1ccccn1)c1ccc(NS(=O)(=O)c2cccc([N+](=O)[O-])c2)cc1	16%	-4%	.	12%	.
O=C(N/N=C/c1ccccn1)c1ccc(NC(=O)c2cccc([N+](=O)[O-])c2)cc1	16µM*	-3%	-13%	?	-7%
COc1cc(S(=O)(=O)N2CCOCC2)ccc1NC(=O)COC(=O)CC12CC3CC(CC(C3)C1)C2	18µM*	1%	-16%	13%	8%
CCn1c(CN2CCN(c3cccc(C)c3C)CC2)n[nH]c1=S	-1%	?	4µM*	?	7.1µM*
N#CC1=C(N)Oc2n[nH]c(-c3cccnc3)c2C1c1ccc([N+](=O)[O-])o1 (stereo unspecified)	2%	?	6.3µM*	?	?
Cc1ccc(S(=O)(=O)Nc2cccc(C(=O)N3CCCC3)c2)cc1F	13%	6%	.	-2%	.
COCCNc1nc(CSc2ccccc2)nc2sc(C)c(C)c12	?	0%	11µM*	?	?
Cc1ccsc1/C=N/n1c(-c2ccccc2)n[nH]c1=S	16%	3%	14%	14%	-9%
CCc1nnc(NC(=O)CSc2nc3cccnc3n2C2CCCCC2)s1	-3%	11%	10µM*	?	?
CCCCn1c(N)c(N(CC(C)C)C(=O)CSCC(=O)Nc2ccc(C)cc2)c(=O)[nH]c1=O	5%	-5%	.	-2%	.
COc1ccc2c(c1)CC/C(=C\Nc1ccc3c(c1)OCO3)C2=O	?	-2%	?	2%	3%
CC(=O)Nc1ccc2nc(-c3ccccc3)cn2c1	?	-3%	?	8%	?
CCOC(=O)N1N=C(c2ccc(C)cc2)CC1(O)C(F)(F)F (stereo unspecified)	?	-4%	6.3µM*	-12%	6.3µM*
CC(=O)c1cccc(NC(=S)NC(=O)C(C)C)c1	16%	-8%	13µM*	-6%	-1%
CCOC(=O)c1ccc(N2C(=O)C(C)=C(C)C2=O)cc1	0%	7%	17%	16%	1%
COc1cccc(-c2csc(N3CCN(C(=O)Nc4ccc(Cl)cc4)CC3)n2)c1	?	29%	7%	21%	1%
SMILES	ELG1 repair inh	SW480 rereplic	RORg inh	MCF10A rerep	Gal4-VP16 FLuc
O=C(COC(=O)CNC(=O)c1ccccc1)Nc1ccc(Cl)cn1	-13%	-12%	.	-18%	.
C=C(C)C(=O)OCC(C)O (stereo unspecified)	.	.	-9%	.	-1%
Cc1ccc(NC(=O)c2ccccc2NS(=O)(=O)c2ccc(Cl)s2)cc1S(=O)(=O)N1CCOCC1	23µM*	2%	?	7.3µM*	?
Cc1cc(C)c2c(c1)c1nnc(SCCN3CCOCC3)nc1n2C	-3%	-6%	-11%	10%	1%
NC(=O)c1ccsc1NC(=O)COC(=O)c1ccccn1	10%	?	.	9%	.
Cc1cc(C)cc(C(=O)Nc2ccc(N3CCN(C(=O)c4ccco4)CC3)cc2)c1	21µM*	?	25%	25%	-11%
O=C(COC(=O)c1cnccn1)NC(=O)c1ccccc1	15%	-2%	.	-1%	.
Cc1nc2sc(C(=O)Nc3ccccc3Cc3ccccc3)c(C)c2c(=O)[nH]1	?	-7%	6%	5.8µM*	3%
COc1ccc(/C=C/C(=O)OCC(=O)NCC2CCCO2)cc1 (stereo unspecified)	5%	-3%	20%	21%	2%
CCCCC(=O)NC(c1ccc(Cl)cc1)c1ccc2cccnc2c1O (stereo unspecified)	.	1µM*	.	12µM*	.
CCCCOc1ccc(-c2nnc(-c3ccncc3)o2)cc1	?	-6%	22%	5%	2%
CCOc1ccc(/C(CCC(=O)O)=N/NC(=S)NC(C)C)cc1	14%	8%	11µM*	1%	?
O=C(Cc1nc2ccccc2[nH]1)N/N=C/c1ccccc1	?	21µM*	32%	12µM*	3%
CN1CCN(c2ccnc(-c3cccnc3)n2)CC1	.	.	-13%	.	5%
CC(NC(=S)NCc1ccccc1)C12CC3CC(CC(C3)C1)C2 (stereo unspecified)	-11%	-17%	2.8µM*	13%	?
Cc1cc(-c2n[nH]c(=S)n2-c2ccccc2)nn1C	?	-5%	-24%	1%	-7%
Cc1nc(SCc2nc3ccc(F)cc3[nH]2)c2oc3ccccc3c2n1	?	-7%	.	?	.
COC(=O)[C@H](COC(C)(C)C)NC(=O)O[C@@H]1C(=O)c2cc(Br)ccc2O[C@H]1c1ccc2c(c1)OCO2	.	.	12%	.	0%
N#Cc1cccc(NC(=O)COc2ccc(-n3ccnc3)cc2)c1	13µM*	-4%	-1%	0%	?
c1ccn2cc(-c3ccc4c(c3)OCCO4)nc2c1	?	-3%	3.5µM*	2%	?
